In the library only some 4.1% were active in any assay of this set; here they are far more common.
IDE act: human IDE activators in live cells, primary screen, fluorescence polarization, HEK cells, FAbeta-B substrate. Insulin-degrading enzyme (Homo sapiens), P14735. FAbeta-B cleavage; 0% vehicle, 100% cell-free pure enzyme wells. activation, % at 5.96 µM. 340,000 tested, 0.073% active;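 active means activation above the mean of all tested compounds plus 3 SD, set per screening campaign, cut at about 17% in these data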
Target sequence (P14735 whole entry, looked up): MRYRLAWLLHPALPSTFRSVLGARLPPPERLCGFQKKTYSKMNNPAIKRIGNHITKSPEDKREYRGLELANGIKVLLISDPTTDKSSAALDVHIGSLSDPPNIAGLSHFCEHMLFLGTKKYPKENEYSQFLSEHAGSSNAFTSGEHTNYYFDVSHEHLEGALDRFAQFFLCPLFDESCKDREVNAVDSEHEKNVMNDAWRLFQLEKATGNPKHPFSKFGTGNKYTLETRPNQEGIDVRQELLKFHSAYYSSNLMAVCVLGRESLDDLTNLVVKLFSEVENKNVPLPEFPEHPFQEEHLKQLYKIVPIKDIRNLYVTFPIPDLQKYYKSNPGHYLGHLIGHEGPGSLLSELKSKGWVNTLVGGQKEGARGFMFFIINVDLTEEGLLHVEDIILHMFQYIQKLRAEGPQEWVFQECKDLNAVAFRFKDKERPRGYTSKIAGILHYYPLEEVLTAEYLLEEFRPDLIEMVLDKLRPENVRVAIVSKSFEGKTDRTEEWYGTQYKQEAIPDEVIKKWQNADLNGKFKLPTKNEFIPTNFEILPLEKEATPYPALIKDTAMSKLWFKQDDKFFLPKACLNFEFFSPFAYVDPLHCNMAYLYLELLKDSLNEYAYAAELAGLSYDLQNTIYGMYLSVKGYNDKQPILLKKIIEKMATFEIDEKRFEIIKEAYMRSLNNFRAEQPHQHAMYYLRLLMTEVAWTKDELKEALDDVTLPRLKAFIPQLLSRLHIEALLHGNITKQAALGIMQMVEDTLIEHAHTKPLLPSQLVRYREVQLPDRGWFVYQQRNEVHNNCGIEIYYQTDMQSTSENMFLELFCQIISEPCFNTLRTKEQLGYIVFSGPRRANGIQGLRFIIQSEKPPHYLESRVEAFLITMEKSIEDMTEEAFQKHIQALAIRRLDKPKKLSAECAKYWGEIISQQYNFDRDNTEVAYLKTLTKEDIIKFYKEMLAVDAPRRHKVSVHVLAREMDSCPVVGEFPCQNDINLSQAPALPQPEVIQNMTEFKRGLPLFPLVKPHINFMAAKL
PolyA inhibitor: polyadenylation inhibitors in yeast reporter cells, primary screen, luminescence, S. cerevisiae | activity score, % at 12 µM | S. cerevisiae SKY197-pL101 polyadenylation reporter, beta-gal luminescence; efflux-impaired pdr1/pdr3 knockout yeast; score 100 = 6 SD above DMSO | 300,000 tested, 0.02% active;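 active means lowest replicate activity score at least 50, where 100 means six control SD above control mean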;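 further: yeast exposed to compound for 9 h at 30 °C; higher score means more reporter readthrough which indicates perturbed polyadenylation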
M18AAP inhibitor: PfM18AAP inhibitors, malaria aminopeptidase, primary screen, biochemical, QFRET, recombinant enzyme; 290,000 tested, 1.2% active; AID 1822, 2009; H-Glu-NHMec fluorogenic cleavage; M18 aspartyl aminopeptidase (Plasmodium falciparum 3D7); inhibition, % at 7.35 µM;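 active means inhibition above the campaign mean inhibition over all tested compounds plus 3 SD, cut at about 28% in these data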;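 further: 0% = plate median of test compound wells and 100% = 2 mM ZnCl2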
IDE cell inh: human IDE inhibitors in live cells, primary screen, fluorescence polarization, HEK cells, FAbetaB substrate; FAbetaB cleavage; 320,000 tested, 0.41% active; inhibition, % at 5.59 µM;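 active means percent inhibition above the average of all tested compounds plus 3 SD, set per screening campaign, cut at about 16% in these data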;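 further: IDE supplied by intact live HEK cells; FP after avidin binding of uncleaved biotin substrate so inhibition keeps polarization high; 0% = DMSO wells and 100% = 60 µM reference IDE inhibitor Ii1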
ALR H2O2 inh: inhibitors of human ALR sulfhydryl oxidase, primary screen, biochemical, H2O2 detection, HRP-luminol luminescence, single point. FAD-linked sulfhydryl oxidase ALR (Homo sapiens), P55789. purified ALR, DTT oxidation. inhibition, % (no concentration beside the values). 290,000 tested, 3.8% active;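 active means mean replicate inhibition above about 79%, with every replicate also reaching it, limit read from the data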
CaV13 ICDI inh: Primary screen for inhibitors of IQ motif and Ca2+-dependent inactivation inhibitor domain binding in CACNA1D, Förster resonance energy transfer in living cells, … | inhibition, % at 12.3 µM | HEK cells, CFP/YFP FRET ICDI-IQ, plate reader, 10 min; percent FRET-ratio fall versus neutral wells | 340,000 tested, 0.098% active;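 active means mean replicate inhibition of at least 30% and at least 1% of replicates passing that level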;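 further: 0% = median of the neutral control wells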
* hit, by the source's call; ? = inconclusive; · = no result given.

SMILES	IDE act	PolyA inhibitor	M18AAP inhibitor	IDE cell inh	ALR H2O2 inh	CaV13 ICDI inh
CN(C)C=NC1=NN(c2cccc(C(F)(F)F)c2)CC1	4	?	-10	2	95*	·
COc1ccc(/C=N/Nc2nc(-c3cccnc3)nc3ccccc23)cc1OC	4	6	9	-3	·	-3
Cc1nc2ccc(NC(=O)C3(C)CCCN(C(C)C)C3)cc2o1 (stereo not drawn)	·	·	·	·	·	-4
O=C(c1ccc(=O)oc1)N1CCCc2ccccc21	4	-2	13	8	89*	·
CS(=O)(=O)c1ccc(Cl)c(NC(=O)COC(=O)Cc2c[nH]c3ccccc23)c1	2	10	·	-2	-3	-6
Cc1cnc(C(=O)NCc2ccc(F)cc2)cn1	4	8	8	5	-22	-3
Cc1ccc(NC2CCCN(C(=O)c3cnsn3)C2)cc1C (stereo not drawn)	-5	6	7	2	99*	-5
CC/C(=N\Nc1ccc([N+](=O)[O-])cc1[N+](=O)[O-])c1ccc(O)cc1	14	-12	18	-4	12	-4
Cc1noc(NS(=O)(=O)c2ccc(NC(=O)c3ccc(N4C(=O)c5ccccc5C4=O)cc3)cc2)c1C	8	-2	3	5	-1	-6
Cn1cc(SCC(=O)Nc2nc3ccccc3s2)c2ccccc21	5	-3	-8	-1	98*	·
O=C(COC(=O)c1nn(CCO)c(=O)c2ccccc12)Nc1ccc(Cl)c(Cl)c1	4	·	·	2	-6	-2
S=C(Nc1ccc(Oc2ccccc2)cc1)N1CCOCC1	6	-7	3	-14	-11	-3
O=C(NC1CC1)c1ccc(CSCc2ccccc2Cl)o1	7	-12	4	8	84*	-5
O=C(/C=C/c1ccco1)NC(=S)Nc1ccccn1	3	-3	18	10	99*	-3
O=C(O)c1cc([N+](=O)[O-])ccc1NCc1cccnc1	12	-7	5	3	-10	-19
COc1cc(C(=O)Nc2ccc(O)cc2C(=O)O)ccc1OC(C)=O	8	0	9	3	87*	-4
O=C(Nc1ncccn1)c1ccc(C(F)(F)F)cc1	0	17	-5	3	97*	-4
CC1(N(O)C=C2C=CC(=O)C=C2)CCCCC1=O (stereo not drawn)	8	10	-4	-4	99*	4
CCN(CC)CCN(C(=O)c1ccc(C(C)=O)cc1)c1nc2ccc(Cl)cc2s1	0	0	-2	-5	-8	-7
CCOC(=O)C1CCN(C(=O)CSCc2nc(-c3ccc(OCC)cc3)oc2C)CC1	2	0	0	0	99*	-4
COc1cccc2c3c(c(=O)[nH]c12)CCC(C)(C)O3	5	-7	-1	2	98*	-6
NNC(=S)Nc1cccc(-c2n[nH]c(=S)o2)c1	3	3	10	7	98*	-5
COc1ccccc1NC(=O)C(=O)Nc1ccccn1	1	16	-2	-2	-6	-9
Cc1ccc(Cl)cc1N1CCN(C(=O)c2noc(C)c2[N+](=O)[O-])CC1	4	-9	2	4	9	-15
CN(CC1COc2ccccc2O1)C(=O)c1ccc(N(C)C)cc1 (stereo not drawn)	8	-2	-11	-3	89*	-4
SMILES	IDE act	PolyA inhibitor	M18AAP inhibitor	IDE cell inh	ALR H2O2 inh	CaV13 ICDI inh
O=C(NCC1CC1)Nc1cccs1	-3	22	6	14	99*	-5
Nn1cc(-c2ccccc2)nc1SCC(=O)Nc1ccc(S(N)(=O)=O)cc1	0	-12	-14	-3	·	-3
COC1=C/C(=C/c2c(N)n3nc(CC(=O)N4CCCCC4)sc3nc2=O)C=CC1=O	-46	1	13	12	100*	·
CCN(C(=O)c1sc(N)c(C#N)c1C)C1CCCCC1	3	-2	-3	1	96*	-7
CCC1CCCCN1C(=O)Nc1cc(Cl)ccc1OC (stereo not drawn)	5	10	3	1	0	-2
FC(F)(F)c1cc(Cl)c2nc(-c3ccccc3)cn2c1	-2	-8	-6	-2	-2	·
CCN1CCN(C(=O)c2cc(-c3ccco3)nc3ccccc23)CC1	-1	·	·	3	0	-7
CC(/C=N/NC(=S)Nc1cccc(S(=O)(=O)N(C)C)c1)c1ccccc1 (stereo not drawn)	2	21	33*	8	-1	-4
Cc1csc(SCC(=O)Nc2ccc(Cl)cn2)n1	0	1	6	-1	92*	-4
COc1ccccc1-c1nc(-c2ccccc2)[nH]c(=O)c1C#N	2	28	6	8	7	5
CCn1c(-c2ccc3[nH]c(C)c(C)c3c2)n[nH]c1=S	-3	11	14	2	98*	-8
COc1ccc(C2=CC(=O)C[C@H](c3ccc(OC)cc3)C2)cc1	-3	·	·	2	-6	-4
CC1(C)Cc2ccccc2C(=O)N1	3	8	-5	3	-3	-5
O=C(O)CN1C(=O)/C(=C\c2cccc(OCc3ccc(Cl)cc3)c2)SC1=S	2	13	4	1	97*	-5
COc1ccc(CNC(=O)CS(=O)(=O)Cc2nc(-c3ccc(OC)cc3)oc2C)cc1	-3	12	-6	0	-8	-3
Cc1ccc(S(=O)(=O)N2CCC(N3CCN(C)CC3)CC2)cc1Cl	3	23	-12	-1	-2	-2
Cc1ccc2nc(N(CCCN(C)C)C(=O)COc3ccc(Cl)cc3)sc2c1	22*	-8	-5	0	-4	-5
O=c1c(C(c2ccc(Cl)cc2)c2c(O)nc3n(c2=O)CCS3)c(O)nc2n1CCS2	4	-5	-7	-5	98*	-5
O=C1CSC(=S)N1N=Cc1c(F)cccc1Cl	·	·	·	·	·	-7
CC(C)=CCCC1(C)C=Cc2c(c(C)cc3c2[nH]c2cc(O)ccc23)O1 (stereo not drawn)	24*	-6	·	-6	-45	·
Cc1cc(O)c(C(C)C)cc1C1(c2cc(C(C)C)c(O)cc2C)OC(=O)c2ccccc21	4	-1	-2	-2	3	-4
COc1cccc(C2c3[nH]c4ccccc4c3C[C@H]3C(=O)N(c4ccccc4C(=O)NCCCN4CCOCC4)C(=O)N23)c1 (stereo partly drawn)	-12	-20	9	6	99*	·

Bioassay records (PubChem)
